# High-throughput results as filed in PubChem.
# gsp agonist = agonists of gsp mutant (McCune-Albright syndrome). gsp mutant cells, cAMP HTRF, 30 min. Potency, µM (highest dose often 76.9 µM), inactives show at the top dose activation (cAMP increase), actives largely listed as activators. 340,000 compounds, 0.13% hits; active means well fitted activation curve with a large enough effect; inconclusive means small, poorly fitted or top-dose-only effect, or another doubt; inactive means no such curve, though single readings can be large or run the other way; cell line not stated here;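 further: phosphodiesterase inhibitor Ro 20-1724 added with compounds to block cAMP breakdown; potency means the concentration at half of the fitted maximal effect; nearly all actives have a fitted effect of over 60% in size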
#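 Cells in DMEM/10% FBS with G418 were pretreated with compounds in DMSO plus […] (300 uM stock) for 30 min at 37C. cAMP was measured by HTRF (cAMP-d2 plus anti-cAMP antibody-K) after 30 min at room temperature.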
# TSHR antagonist = human thyrotropin receptor antagonism | P16473 | TSHR-expressing cells, TSH-stimulated cAMP HTRF, 2 h; hits give low values | activity change, negative = inhibition, % at 11.5 µM | 330,000 compounds, 0.2% hits;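 active means activity change below a set negative limit, meaning inhibition stronger than a set level, cut at about -70% in these data; inconclusive means activity change between two set negative limits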; further: on the % scale 0 is the no-effect control and ±100 the full control effect
# Target sequence (P16473 whole entry, looked up): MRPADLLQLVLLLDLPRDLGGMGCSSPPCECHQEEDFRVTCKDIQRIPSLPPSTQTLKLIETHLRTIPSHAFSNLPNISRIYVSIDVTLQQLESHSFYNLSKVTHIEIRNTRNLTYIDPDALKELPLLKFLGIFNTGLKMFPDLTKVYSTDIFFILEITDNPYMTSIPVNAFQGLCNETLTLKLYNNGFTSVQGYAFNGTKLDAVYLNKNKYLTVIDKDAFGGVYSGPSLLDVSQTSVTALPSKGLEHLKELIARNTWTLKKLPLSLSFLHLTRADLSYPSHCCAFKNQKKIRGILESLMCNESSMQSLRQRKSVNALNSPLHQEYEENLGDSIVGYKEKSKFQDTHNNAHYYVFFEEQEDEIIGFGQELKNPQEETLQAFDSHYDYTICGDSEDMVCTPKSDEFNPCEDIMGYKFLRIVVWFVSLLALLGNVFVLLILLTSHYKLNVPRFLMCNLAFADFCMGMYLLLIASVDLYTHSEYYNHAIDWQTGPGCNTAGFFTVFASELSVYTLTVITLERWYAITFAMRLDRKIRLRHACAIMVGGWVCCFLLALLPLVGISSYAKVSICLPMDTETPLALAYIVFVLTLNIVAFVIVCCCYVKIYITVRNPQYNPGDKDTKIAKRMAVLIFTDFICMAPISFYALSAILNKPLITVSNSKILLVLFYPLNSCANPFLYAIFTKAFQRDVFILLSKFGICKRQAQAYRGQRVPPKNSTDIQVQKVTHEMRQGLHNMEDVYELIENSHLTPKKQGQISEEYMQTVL
#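 Read-out is FRET at 665 nm (cryptate excitation 337 nm) from a cryptate-tagged anti-cAMP antibody, competed by cell cAMP against cAMP-d2. Compounds are tested on freshly harvested TSHR cells challenged with 4nM TSH (EC80) for 2 hours at 37 deg C.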
# RXFP1 antag = antagonists of human relaxin receptor RXFP1; HEK293-RXFP1, relaxin-stimulated cAMP HTRF, 30 min; hits give low values; activity change, negative = inhibition, % at 57.5 µM; 350,000 compounds, 0.59% hits; AID 1259400;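 active means activity change of -60% or lower, but not beyond a set lower limit; inconclusive means change between -60% and -40%, or beyond the set limit; inactive means change above -40%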; further: on the % scale 0 is the no-effect control and ±100 the full control effect
# gsp antag = gsp mutant antagonism | Potency, µM (top dose mostly 76.9 µM), without a hit: at the top dose activity change, negative = inhibition, most hits filed as inhibitors | 340,000 compounds, 0.4% hits | gsp-mutant cells, cAMP HTRF, 30 min; calls by dose curve; cell line not stated here;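 further: intracellular cAMP measured with PDE inhibitor Ro 20-1724 present during compound exposure; potency means the concentration at half of the fitted maximal effect; on the % scale 0 is the no-effect control and ±100 the full control effect; nearly all actives have a fitted effect of over 65% in size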
#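 HTRF cAMP read-out (cAMP-d2 plus anti-cAMP antibody-K in lysis buffer, 30 min RT). Before lysis, cells are exposed to compounds with […] for 30 min at 37C in DPBS containing Ca/Mg, BSA and Tween 20.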
# RXFP1 ag = activates the human relaxin receptor RXFP1. Q9HBX9. HEK293T-RXFP1 cAMP TR-FRET, 30 min; response scale: percent of porcine relaxin response, buffer zero. Potency, µM (highest dose often 57.5 µM), inactives show top-dose activation, hits mostly activators. 370,000 compounds, 0.3% hits. AID 2676; active means well fitted activation curve with a large enough effect; inconclusive means small, poorly fitted or top-dose-only effect; further: potency means the concentration at half of the fitted maximal effect; on the % scale 0 is the no-effect control and ±100 the full control effect; nearly all actives have a fitted effect of over 60% in size
#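 HEK293 cells stably expressing RXFP1, treated 30 min at 37C with compounds plus PDE4 inhibitor Ro 20174; cAMP measured by HTRF TR-FRET. Normalized to buffer and 29 nM porcine relaxin; EC50 by Hill fit.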
# Active calls of the source: *; u = inconclusive; x = not tested or not shown; [ ] = dose if it differs, or a comment. In the library only some 1% were active in any assay of this set; here they are far more common.
SMILES,gsp agonist,TSHR antagonist,RXFP1 antag,gsp antag,RXFP1 ag
O=C(Nc1ccc(C(=O)N2CCCC2)cc1)c1ccccc1F,14%,2,-4,-3%,0%
CN1CCN(C(CNC(=O)C(=O)Nc2ccccc2)c2ccc3c(c2)OCO3)CC1 (stereo not drawn),x,x,-13,x,3%
COc1ccc(NC(=O)Cn2cnc3sc(C)c(S(=O)(=O)N4CCOCC4)c3c2=O)cc1Cl,-7%[15.4 µM],1,0,-3%,0%
CCc1cc2c(=O)n(-c3ccccc3)c(SCC(N)=O)nc2s1,6%,-16,-11,7.1µM*,0%
CN(C)S(=O)(=O)c1ccc(Cl)c(C(=O)OCC(=O)NC(=O)NC2CCCC2)c1,-10%,-24,-4,1µM*,2%
CCOC(=O)c1sc(=NC(=O)c2cccs2)n(C)c1C,-10%[15.4 µM],5,-13,-1%,28µM*
O=C(OCC(=O)c1ccc[nH]1)c1ccc(Cl)c(Cl)c1,12%,17,-87*,9%,x
CCn1cc2nc(SCc3cccc(OC)c3)n(Cc3ccc(Cl)cc3)c(=O)c2n1,x,x,x,x,2%
C[C@@H]1[C@@H](Sc2ccccc2)CC(=O)O[C@@H]1c1ccc(-c2ccccc2)cc1,23%,x,x,-18%,x
CCn1c(=S)[nH]c2scc(-c3cccs3)c2c1=O,u,-8,-14,-18%,16µM*
Oc1ccccc1N=Nc1ccccc1O,-7%,22,-29,35µM*,3%
Cc1cc(O)c(CN2CCN(c3ccccc3)CC2)c2oc(=O)cc(C)c12,x,x,-8,x,18µM*
CN(Cc1ccccc1)C(=O)CSc1nc2ccsc2c(=O)n1-c1ccc(F)cc1,x,x,-19,x,1%
S=c1[nH]c2cnc(Cl)nc2[nH]1,u,x,-2,4%,x
CCOCCCNC(=O)c1cn(C)c2ccc(S(=O)(=O)N3CCCC3)cc2c1=O,-47%,1,-13,-7%,5%
COc1cc(OC)cc(C(=O)Oc2c(Sc3ccccc3)c(C)nn2C(C)(C)C)c1,x,x,x,x,-3%
O=c1oc2ccccc2c(Nc2ccc(Cl)cc2)c1[N+](=O)[O-],-6%,-8,-1,28µM*,-4%
CN(C)CCOC(c1ccccc1)c1ccc(Br)cc1 (stereo not drawn),x,x,-31,x,x
COc1cc(OC)cc(-c2n[nH]c(=S)n2-c2ccc3c(c2)OCO3)c1,7.1µM*,-5,-16,-15%,10%
COc1ccc(S(=O)(=O)N(CC(=O)NCc2cccnc2)Cc2ccccc2)cc1,1%[15.4 µM],8,-3,11µM*,0%
Cn1cccc1-c1cc(C(=O)N/N=C/c2cc(Br)ccc2O)[nH]n1,30%,-8,-61*,u,28%
COc1ccc(C(C)=O)cc1CSc1nnc(Nc2ccc(C)cc2C)s1,-14%[15.4 µM],-6,5,-29%,2%
CN(CC(O)COCc1ccccc1F)C1CCCCC1 (stereo not drawn),-1%,0,12,-20%,1%
Cc1cc(NC(=O)c2ccc3c(c2)C(=O)N(C2CCCCC2)C3=O)no1,-1%,-9,-14,0%,8%
CCC1CN(C(=O)N2CCC(C(=O)N3CCN(c4ccccc4)CC3)CC2)c2ccccc2O1 (stereo not drawn),x,x,-11,x,-1%
SMILES,gsp agonist,TSHR antagonist,RXFP1 antag,gsp antag,RXFP1 ag
Cc1ccc(-c2nc3ccc([N+](=O)[O-])cc3[nH]2)cc1,18%,-5,-17,u,-2%
Cc1csc(NC(=O)Cc2ccccc2Cl)n1,u,-2,-14,0%,4%
COc1cc2cc(CCOC(=O)c3ccc(F)cc3)oc(=O)c2cc1OC,x,-2,x,50µM*,2%
CC1CCN(c2ccc(-c3nc(C(C)C)no3)cc2[N+](=O)[O-])CC1,x,x,x,x,4%
O=C(O)CSCC(=O)N1CCN(c2ccnc3cc(Cl)ccc23)CC1,-57%,0,-13,13%,2%
NC(=O)c1ccsc1NC(=O)COC(=O)/C=C/c1ccccc1,23%[15.4 µM],-18,-69*,u,0%
Cc1cccc(-n2c(-c3csc(C(C)C)c3)n[nH]c2=S)c1,17%,11,-71*,-30%,0%
Cc1cc(C)c2c(=O)n(CC(=O)Nc3ccc(Cl)cc3)sc2n1,u,-3,-26,-11%,1%
COc1ccc(Nc2nc(N)nc(CSc3nc4cc(OC)ccc4s3)n2)cc1,x,x,-7,x,4%
Cc1ccc(-n2nc(CO)c(C(=O)NC(C)c3ccccc3)n2)cc1C (stereo not drawn),x,x,-26,x,0%
CCOC(=O)C(C)Nc1ncnc2onc(C)c12 (stereo not drawn),x,x,-6,x,5%
COCCn1c(=S)[nH]c2cc(C(=O)N3CCc4ccccc4C3)ccc2c1=O,-5%[15.4 µM],-19,-66*,-10%,1%
CC(=O)OCC(=O)Nc1cc(C#N)cc(NC(=O)COC(C)=O)c1Cl,x,x,21,x,x
CCc1cc(/C(Cc2ccccn2)=N\O)c(O)cc1O,13%,-21,0,35µM*,-2%
CCc1ccc(NCc2cc3cc4c(cc3n(CC(=O)Nc3cccc(OC)c3)c2=O)OCO4)cc1,x,x,x,x,4%
Cc1ccc(C(C)C)c(OCC(=O)NCC2(N3CCOCC3)CCCCC2)c1,x,x,-111*,x,4%
S=c1[nH]nc(-c2ccccc2)c2ccccc12,u,-17,-84*,2%,10%
O=C1c2[nH]nc(-c3ccc(F)cc3)c2C(c2ccccc2F)N1c1ccccc1 (stereo not drawn),x,x,-68*,x,6%
CCCS(=O)(=O)c1nc(S(=O)(=O)c2ccc(C)cc2)c(N2CCN(C)CC2)s1,3.2µM*,5,5,5%,u
COc1ccc(Cn2nnnc2C(CC(C)C)N2CCN(c3ccccc3)CC2)cc1 (stereo not drawn),u,-72*,-16,4%,-1%
CN(Cc1cccc(F)c1)CC(O)COCc1ccccc1Cl (stereo not drawn),9%,4,-27,11µM*,3%
COC(=O)c1ccc2c(=O)n(-c3ccccc3F)c(=S)[nH]c2c1,-24%[15.4 µM],-13,u,-32%,1%
Cc1ccc(OCC(=O)Nc2ccc3nc(Nc4cccc(Cl)c4)cc(C)c3c2)cc1,x,x,-11,x,14µM*
c1ccc2c(c1)[nH]c1c(N3CCSCC3)ncnc12,21%,8,2,14µM*,1%
CCc1cc2c(=O)nc3n(c2s1)Cc1ccccc1/C3=C(/O)c1cccc([N+](=O)[O-])c1,3.2µM*,4,17,11%,u
NC(=O)C1CCN(c2ncnc3c2cnn3-c2cccc(Cl)c2)CC1,x,x,4,x,6%
COc1ccc(-c2nc3nc(C)cc(Nc4cccc(C(F)(F)F)c4)n3n2)cc1,x,9,-2,x,32µM*
